# Screening data (PubChem)
# Compounds with a hit are over-represented: about 2.2% of the library has one in this group of screens.
# PfM18AAP inh = blocks P. falciparum M18 aspartyl aminopeptidase; recombinant PfM18AAP, H-Glu-NHMec fluorogenic cleavage; inhibition, % at 7.35 µM; 290,000 compounds, 1.2% hits;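 active = inhibition above the campaign mean inhibition over all tested compounds plus 3 SD, cut at about 28% in these data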;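 note: 0% = plate median of test compound wells and 100% = 2 mM ZnCl2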
# Rce1 inh = inhibitors of yeast Ras-converting enzyme; 290,000 compounds, 0.27% hits; calls only; yeast membranes, quenched prenylated peptide cleavage fluorescence; Q03530;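 active = fall in fluorescence gain of 50% or more versus controls, with final raw signal at or below 3038400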;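 note: plate controls were neutral control wells for no effect and wells lacking membranes for full effect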
# PLCg1 inh = blocks human PLC-gamma1 enzyme activity; purified PLC-gamma1, fluorogenic substrate, fluorescence; inhibition, % at 12.2 µM; 370,000 compounds, 0.84% hits; AID 720700; in the data active = inhibition above about 9.5%
# NPR2 activator = GC-B (human) receptor activation; HEK293-GC-B cells, CNP EC30, cGMP TR-FRET; 0% at EC30 CNP, 100% saturating CNP; 370,000 compounds, 0.11% hits; P20594; activation, % at 10 µM;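 active = activation at 10 µM reaching about 35% in either raw or pattern-adjusted values, limit read from the data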
# PLC-beta3 inh = blocks human PLC-beta3 enzyme activity | Q01970 | Purified PLC-beta3, fluorogenic substrate, fluorescence | inhibition, % at 12.2 µM | 370,000 compounds, 0.18% hits | AID 720704;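 note: 0% = median of compound wells on plate and 100% = full blocker control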
# NPR1 activator = GC-A (human) enzyme activation; AID 1671463; activation, % at 10 µM; P16066; 370,000 compounds, 0.14% hits; HEK293 GC-A cells, cGMP TR-FRET, EC30 ANP; 0% at EC30 ANP, 100% saturating ANP; in the data active = activation above about 40%
# PLCg1 ctr = PLC-gamma1 inhibition, counter-screen for PLC-beta3 hits; shares compounds with PLCg1 inh; purified PLC-gamma1, fluorogenic substrate, fluorescence; inhibition, % at 12.3 µM; 3,300 compounds, 3.1% hits; AID 743258; in the data active = inhibition above about 9.5%
# PLCb3 confirm = human PLC-beta3 inhibition, confirmation; shares compounds with PLCg1 inh; purified PLC-beta3, fluorogenic substrate fluorescence; inhibition, % at 12.3 µM; 3,300 compounds, 1% hits; AID 743261
# * hit, by the source's call; i = inactive; . = no result shown. Cut-off read from the data, not from the text of the source, unless noted: active = inhibition above about 11%; inactive = the rest.
SMILES,PfM18AAP inh,Rce1 inh,PLCg1 inh,NPR2 activator,PLC-beta3 inh,NPR1 activator,PLCg1 ctr,PLCb3 confirm
CC(=O)N1C[C@@H](c2c[nH]c3ccccc23)C=C[C@H]1C(=O)NS(=O)(=O)c1ccc(C)cc1,.,.,53.0*,6.0,-16.7,-3.9,47.7*,-16.4
CCCCCCCCN1C(=O)[C@@H](CC(=O)NCCCN2CCCC2=O)C[C@@]2(C(=O)OC)C1=C[C@H](COCc1ccccc1)O[C@@H]2C,.,.,2.2,10.3,-1.6,4.1,.,.
Cc1ccccc1NC(=O)CNc1ccc(Cl)c(C(F)(F)F)c1,-4.1,i,12.6*,3.8,16.2*,2.6,3.3,7.1
COc1cccc(NC(=O)Nc2ccncc2)c1,-4.6,.,5.4,0.0,11.2*,-1.7,-8.6,-3.5
C#CCNC(=O)C[C@H]1C[C@@]2(C(=O)OC)C(=C[C@H](C(C)C)O[C@@H]2C2CC2)N(Cc2cccc3ccccc23)C1=O,.,.,9.5*,-10.5,-0.6,-16.7,-7.4,-1.5
CCOC(=O)C1CCCN(S(=O)(=O)c2cc3c(cc2Br)CCN3C(=O)CC)C1 (stereo not drawn),.,.,-0.7,-1.8,2.2,-0.8,.,.
CC(C)[C@H](NC(=O)c1ccccc1)C(=O)N1CCC[C@H]1C(=O)NCc1ccccc1,.,.,3.4,6.1,4.4,2.5,.,.
O=C(Nc1ccccc1C(F)(F)F)c1ccc(F)c(S(=O)(=O)N2CCOCC2)c1,2.9,i,13.1*,-2.5,3.9,0.4,0.7,-4.3
COc1ccccc1NC(=O)c1c([N+](=O)[O-])c(C(C)(C)C)nn1C,-3.4,i,11.9*,-6.5,7.4,-3.7,2.0,3.1
Cc1ccc(NC(=O)c2cnccn2)cc1C,-10.6,i,10.8*,-1.5,-0.6,4.9,1.2,-7.3
O=C(NC1CCCCN(Cc2ccc(Cl)cc2)C1=O)c1cccc2nsnc12 (stereo not drawn),.,.,-1.9,1.7,-2.6,-4.5,.,.
CCC(C)(C)C(=O)N1CCc2cc(S(=O)(=O)N(C)Cc3ccco3)ccc21,.,.,-2.5,2.3,-3.0,1.2,.,.
Cc1ccc(NC(=O)CSc2nnc(C3CCCCC3)n2N)cc1F,-5.0,.,13.2*,-2.5,3.1,-5.8,-2.9,0.7
O=S(=O)(c1ccc(NC(=S)NCCc2ccccc2)cc1)N1CCOCC1,-6.6,i,5.5,6.0,7.0,2.1,.,.
CCOCCCNC(=O)C1(O)c2ccccc2NC(=O)N1c1ccc(Cl)c(Cl)c1 (stereo not drawn),2.6,i,0.6,1.3,1.4,2.4,.,.
NS(=O)(=O)c1ccc(NC(=S)NC(=O)C2CCCCC2)cc1,9.3,i,11.5*,-4.3,7.5,-5.8,-4.5,-4.5
CCn1nnnc1SCC(=O)N1CCCc2ccccc21,-1.6,i,-0.6,1.3,11.2*,-1.1,0.0,3.0
O=C1C=C[C@H]2CC[C@@H](O)[C@@H]1[C@@H]2Sc1ccccc1,.,.,10.3*,1.3,-1.9,4.7,3.2,-0.8
COCCCNC(=O)CCc1nc(-c2ccccc2Cl)no1,-7.9,i,10.8*,0.5,8.2,-0.1,-4.4,-0.2
COC(=O)C12OCC34C(CC5C(C)=C(O)C(=O)CC5(C)C3C(O)C1O)OC(=O)C(OC(=O)C=C(C)C)C24 (stereo not drawn),.,.,12.3*,-1.4,6.7,-0.6,-1.8,-5.9
COC(=O)[C@]12C[C@H](CC(=O)NCCCCc3ccccc3)C(=O)N(CCC3=CCCCC3)C1=C[C@H](C(C)C)O[C@@H]2C1CC1,.,.,3.4,-6.8,3.2,2.6,.,.
COC(=O)[C@]12C[C@H](CC(=O)NCC34CC5CC(CC(C5)C3)C4)C(=O)N(Cc3ccc(Cl)cc3Cl)C1=C[C@H](C(C)(C)C)O[C@@H]2C,.,.,-1.3,4.7,4.7,-1.0,.,.
CCC(=O)N(Cc1cc(=O)[nH]c2ccccc12)c1ccccc1OC,-3.4,i,11.7*,-4.3,1.3,-6.9,-3.8,-1.2
COC(=O)[C@]12C[C@H](CC(=O)N3CCC(c4ccccc4)CC3)C(=O)N(Cc3cccc4ccccc34)C1=C[C@H](C1CCCC1)O[C@@H]2C,.,.,7.3,4.5,-3.3,4.4,.,.
N#Cc1nc(-c2ccc(F)cc2)oc1N1CCN(C(=O)c2ccco2)CC1,0.8,i,-1.7,0.3,-6.6,-2.8,.,.
SMILES,PfM18AAP inh,Rce1 inh,PLCg1 inh,NPR2 activator,PLC-beta3 inh,NPR1 activator,PLCg1 ctr,PLCb3 confirm
O=C(O)C1CCCCC1C(=O)Nc1nccs1 (stereo not drawn),4.4,i,11.8*,11.9,6.8,-0.8,-1.5,2.4
O=C(CCN1CCOCC1)c1ccccc1,0.0,i,4.1,.,7.3,.,.,.
COc1ccc(-n2nc(C(=O)Nc3ccc4c(c3)OCO4)c3c4ccccc4n(C)c3c2=O)cc1,-18.0,i,11.9*,-2.2,5.8,-3.4,-51.2,-9.4
NC(=O)c1cccc2c3c([nH]c12)CCCC3,2.2,i,.,.,.,.,.,.
CCOC(=O)/C(C#N)=C/c1c(OCC)n(CC)c2ccccc12,-9.2,i,10.4*,-1.3,-8.0,-2.0,-10.1,-8.7
COc1ccc(C(=S)N2CCN(c3ccccc3Cl)CC2)cc1OC,13.1,i,1.8,9.9,-7.2,0.7,.,.
Cc1ccc(C(=O)COC(=O)c2c(C)cc(=O)oc2C)cc1[N+](=O)[O-],-5.0,i,6.6,-0.4,11.9*,1.6,-5.2,-2.3
O=C(NNC(=O)c1csc(-c2ccccc2)n1)c1ccccc1,.,.,4.3,-0.5,11.0*,0.3,-10.2,-4.8
CC(Sc1nnnn1C)C(=O)Nc1nc(-c2ccc(F)c(F)c2)cs1 (stereo not drawn),.,.,3.0,0.8,-6.0,31.9,.,.
O=c1c(O[C@H]2O[C@@H](CO)[C@H](O)[C@@H](O)[C@@H]2O)c(-c2ccc(O)cc2)oc2cc(O)cc(O)c12,.,.,7.8,0.9,2.0,-4.5,.,.
O=S(=O)([N-]c1nc2ccccc2nc1-[n+]1ccccc1)c1ccc(F)cc1,1.3,i,10.6*,-4.2,-1.8,-3.0,-7.4,-6.8
O=C(NCCc1c[nH]c2ccccc12)OCc1cn(Cc2ccccc2F)nn1,.,.,0.3,2.9,-4.6,2.9,.,.
CC(=O)Nc1ccc(-c2ccnc3c2CC(C)(C(=O)NCc2ccc(N4CCN(C)CC4)cc2)O3)cc1 (stereo not drawn),.,.,-0.1,-5.1,11.0*,-0.6,-2.2,1.3
CCC(=O)N1CCc2cc(S(=O)(=O)CCC(=O)NCCc3ccc(S(N)(=O)=O)cc3)ccc21,-2.5,i,10.3*,2.2,-1.7,-2.8,-1.2,-2.1
O=C(COc1ccccc1)NCC(=O)NC1CCCCC1,-4.0,i,-0.8,2.5,-6.6,-1.2,.,.
CN(CC#Cc1ccccc1)C(N)=NC(=O)/C=C/c1ccccc1,.,.,-1.5,0.8,-0.9,-11.0,.,.
